Data taken from PubChem BioAssay AID2289 (National Center for Advancing Translational Sciences (NCATS), 2010).
About 3,300 (0.97%) of roughly 340,000 compounds were called active. About 9% were inconclusive and are not listed. The call rests on the fitted dose curve; in most records, active means well fitted inhibition curve with a large enough effect; inconclusive means small, poorly fitted or top-dose-only effect, or effect the other way; inactive means flat fitted curve, though single readings scatter. Some of the results follow.

Assay: qHTS Assay for Modulators of miRNAs and/or Inhibitors of miR-21; further: nearly all actives have a fitted effect of over 55% in size
Conditions: HeLa miR-21-FLuc reporter, luciferase luminescence, 48 h; actives lower the signal
How it was run: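 HeLa cells endogenously expressing miR-21, stably carrying CMV-driven firefly luciferase with a downstream miR-21 binding site, 2000 cells/well. Titrations up to approximately 40 uM, 48 hours; luciferase luminescence read.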
Potency means the concentration at half of the fitted maximal effect.

Potency, active:
c1ccc(Cc2nnc3sc(-c4ccc5c(c4)OCCO5)nn23)cc1 14.7 µM, COc1ccc(-c2cc(=NC(CC(C)C)C(=O)O)c3cc(C)ccc3o2)cc1 (configuration not stated) 0.369 µM, Cc1cc(OCc2cn3cccnc3n2)ccc1Cl 7.36 µM, COc1ccc(Oc2nnc(C)c3ccccc23)cc1 4.14 µM, C/C(=N\Nc1ccc(C)c(Cl)c1)c1cccnc1 13.1 µM, Cc1cc(C(=O)CN2C(=O)NC3(CCCCC3C)C2=O)c(C)n1Cc1cccs1 (configuration not stated) 5.21 µM, COc1ccc(C(=O)Nc2nc3ccccc3[nH]2)cc1OC 1.85 µM, COc1cccc(C(=O)Nc2nnc(-c3ccccc3)s2)c1 0.826 µM, Cc1cc(N2CCN(C)CC2)nc2ccc(NC(=O)Nc3ccccc3Cl)cc12 0.585 µM, CCn1nccc1C(=O)Nc1ccc(Cl)c(Cl)c1 8.26 µM, Cc1nn(Cc2c(F)c(F)c(F)c(F)c2F)c(C)c1NC(=O)c1cccc(COc2ccc(Cl)cc2)c1 7.36 µM, CNc1nn(-c2cccc(Cl)c2)nc1N 4.47 µM, CCOc1ccc(C2=NC(c3ccc(OC)cc3)=Nc3ccc(Cl)cc3N2)cc1 18.5 µM, Cn1c(C(=O)NCC2CCCO2)cc2oc3ccccc3c21 (configuration not stated) 2.07 µM, O=C(O)c1cnn(-c2nc(-c3ccc(Br)cc3)cs2)c1C(F)(F)F 11.7 µM, O=C(NC1CCCCCC1)c1cc2c(=O)n3ccccc3nc2s1 10.4 µM, Nc1nnnn1/N=C/c1ccc(N2CCCCC2)c([N+](=O)[O-])c1 16.5 µM, N/C(CS(=O)(=O)c1ccccn1)=N\OC(=O)c1ccccc1Cl 4.65 µM, Cc1ccc(NC(=O)NCc2c(C)nn(C)c2C)cc1Cl 5.21 µM, O=C(NCCc1c[nH]c2ccccc12)c1cnc2sccn2c1=O 3.29 µM, Cc1ccc(OCC(=O)Nc2cccc(C(=O)OCc3cc(=O)n4nc(C)sc4n3)c2)cc1 0.736 µM, CC(=O)Nc1ccc(-c2nc3cc(Cl)ccc3o2)cc1 0.369 µM, O=C(Nc1ccc([N+](=O)[O-])cc1)c1ccccc1F 4.14 µM, CN1CCSc2ccc(C(=O)Nc3ccc(Cl)cc3)cc21 1.04 µM, CCCc1cc(C(=O)Nc2ccc(CC)cc2)no1 5.21 µM, COc1cc2sc(NC(=O)c3ccco3)nc2cc1Cl 0.585 µM, Cc1nc2ccc(NC(=O)c3ccc(Br)o3)cc2s1 2.93 µM, Cn1c(CSc2nc3ccccc3s2)nc2ccccc21 4.14 µM, COc1ccc(C(=O)NC(=S)Nc2ccccc2F)cc1 1.04 µM, CSc1nc2ccc(NC(=O)c3c(F)cccc3F)cc2s1 7.36 µM, O=C(NC(=S)Nc1ccc2c(c1)C(=O)c1ccccc1C2=O)c1ccc(F)cc1 2.93 µM, c1ccc2sc(Nc3nc4cc5c(cc4s3)OCO5)nc2c1 3.69 µM, Cc1sc(NC(=O)c2ccccc2)c(C#N)c1-c1ccccc1 0.826 µM, Nc1c(Cl)cc2c(c1Oc1ccccc1)C(=O)c1ccccc1C2=O 4.14 µM, Cc1ccc(CC(=O)O/N=C(\N)c2ccccn2)cc1 4.14 µM, O=C(/C=C/c1cccs1)c1ccc(NC(=O)c2ccccc2F)cc1 13.1 µM, Cc1cc(N2CCN(C)CC2)nc2ccc(NC(=O)Nc3ccccc3)cc12 7.36 µM, COc1c(O)cc2oc(-c3ccc(O)cc3)cc(=O)c2c1O 2.33 µM, Cc1ccc(NC(=O)/C=C2\NC(=O)CS2)cc1 16.5 µM, O=C(NCCc1ccccc1)c1cc(-c2ccco2)on1 3.29 µM, Cn1c(NC(=O)c2cccc(Cn3cc(Cl)cn3)c2)nc2ccccc21 4.65 µM, Cc1ccc(NC(=O)Nc2ccc3c(c2)OCO3)nc1 2.33 µM, O=C(O)c1cnn(-c2nc(-c3ccc(Cl)cc3)cs2)c1C(F)(F)F 13.1 µM, Brc1c(CSc2nc3ccccc3o2)nc2ncccn12 7.36 µM, COc1ccc(NC(=S)N2CCC(c3ccccc3)C2)cc1 (configuration not stated) 1.65 µM, c1ccc(NCC2OCc3ccccc3CO2)cc1 4.65 µM, Cc1cc(NC(=O)c2ccco2)ccc1-n1cnnn1 7.36 µM, O=C(/C=C/c1ccc(F)cc1)NC(=S)N1CCN(c2ccccn2)CC1 13.1 µM, COCC(=O)n1nc(-c2ccco2)nc1NCc1ccccc1Cl 16.5 µM, Cc1cc(C)n(-c2nnc(NC34CC5CC(CC(C5)C3)C4)nn2)n1 5.21 µM, Cc1ccccc1-c1nnc(-c2cccs2)o1 6.56 µM, COc1cc(C(C)=O)ccc1Oc1ncnc2c1cnn2-c1ccc(F)cc1 4.14 µM, COc1cccc(C(=O)Nc2ccc3c(C)cc(=O)oc3c2)c1 0.329 µM, Cc1ccc(-c2nc3c4ccccc4[nH]c(=O)n3n2)cc1 1.65 µM, CC(=O)Nc1nc2ccc(NC(=O)c3ccco3)cc2s1 10.4 µM, CC(C)CN1CCc2nc(Nc3ccc(F)cc3F)ncc2C1 7.36 µM, CSc1nc2ccc(NC(=O)c3ccco3)cc2s1 1.47 µM, O=C(Nc1ccccc1F)c1ccc(Cn2cc(Cl)cn2)cc1 10.4 µM, Clc1ccccc1-c1nc2ccccc2[nH]1 1.31 µM, CCOc1ccc(NC(=O)NC2CCCCCCC2)cc1 2.93 µM, Cc1nc2scc(-c3ccccc3)c2c(=O)n1N=C1C=CC(=O)C=C1 10.4 µM, COc1ccc(NC(=S)N/C(=N/CS(=O)(=O)c2ccccc2)c2ccccc2)cc1 5.21 µM, COc1ccc(/C(C)=N/Nc2nncc3ccccc23)cc1 0.826 µM, CCOc1ccccc1CNC(=O)c1cccc(NC(=O)c2nsc3ccccc23)c1 3.29 µM, C/C(=N\NC(=O)c1ccoc1C)c1ccc(Br)s1 11.7 µM, CCOC(=O)c1oc2ccc(/C=N/O)c(Cl)c2c1C 8.26 µM, Cc1ccsc1C(=O)NCCc1c[nH]c2ccccc12 14.7 µM
